Assay results: PubChem BioAssay (NCI)
“And” between values parts separate entries of the source, which are not always exact repeats. Identical values can stand only once. This is part of a sample that, as a whole, favours compounds with a hit. Of some 83,000 tested, about 20% had one in any assay.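 Results are percent growth after 48 hours of single-concentration exposure. 100 means growth as in untreated cells, lower positive values show inhibition; negative values down to -100 show cell death.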 Unmarked numbers belong to inactive results. The source made the active and inactive calls. How the source made its calls: active means growth percent below 10; inactive means the rest.

tested on: MDA-MB-468 breast; assay: NCI-60 one-dose screen, 48 h (100 = growth as untreated, 0 = no growth, -100 = all killed); settings: 10 µM unless noted

Row | SMILES | growth
1 | Cc1ccc(CSC(=N)N)cc1C | 104%
2 | CNC(=O)c1cc(Oc2ccc3c(c2)sc2nc(-c4ccc(Cl)c(C(F)(F)F)c4)cn23)ccn1 | 5.6% (active)
3 | O=C(N/N=C/c1ccc([N+](=O)[O-])o1)c1ccc(O)cc1 | 12.8%
4 | Cc1csc(Nc2nc(-c3ccc(Cl)cc3)nc(C(Cl)(Cl)Cl)n2)n1 | 9.54% (active)
5 | CCOC(=O)c1ccc2[nH]c(O)c(C(=Nc3ccc(N(C)C(=O)CN4CCN(C)CC4)cc3)c3ccccc3)c2c1 | -84.4% (active)
6 | CN(C)Cc1cc(C(C)(C)CC(C)(C)C)ccc1O | 100%
7 | Nc1nc(N)c(N=Nc2c(Br)cc(S(N)(=O)=O)cc2Br)c(N)n1 | 54%
8 | COc1cc(-c2nc(-c3nnc(-c4ccccc4Cl)o3)c3ccccn23)cc(OC)c1OC | 88.5%
9 | CC(=O)CCSc1ccc(OC(C)=O)cc1 | 101%
10 | CC(=O)Oc1cccc(S(=O)(=O)n2cc(C(=O)C(=O)Nc3ccncc3)c3ccccc32)c1 | 7.5% (active)
11 | CN[C@@H](CCCNC(N)=NC/C=C(/C)CCC=C(C)C)C(=O)N(C)[C@@H](CCCNC(N)=NCC=C(C)C)C(=O)N[C@H](C)[C@H](OS(=O)(=O)O)c1ccc(OS(=O)(=O)O)c(COS(=O)(=O)O)c1 | 97.3%
12 | CC1CCCC(C(=O)O)C1C(=O)O (centres undefined) | 97%
13 | NC1=NN(c2ccccc2)C(=O)/C1=C/c1ccc(Cl)cc1 | 114%
14 | NC(=O)c1c(OCc2c(F)cc(Br)cc2F)nsc1NC(=O)NCCCCN1CCCC1 | -57.8% (active)
15 | O=C(CS)OCC(COC(=O)CS)(COC(=O)CS)COC(=O)CS | 78.8%
16 | CC1(C)CC[C@]2(C(=O)NCCNCCN)CC[C@]3(C)C(=CC[C@@H]4[C@@]5(C)CCC(=O)C(C)(C)[C@@H]5CC[C@]43C)[C@@H]2C1 | -67% (active)
17 | Cc1cc(NCc2cc(Nc3ccnc4cc(Cl)ccc34)ccc2F)nc(N2CCN(c3ccccc3)CC2)n1 | 30.2%
18 | O=C(/C=C/c1cccc([N+](=O)[O-])c1)c1ccc(O)c(CN2CCN(c3cc4c(cc3F)c(=O)c(C(=O)O)cn4C3CC3)CC2)c1 | -24.5% (active)
19 | CCOC(=O)Oc1c(OC)cc(C(=O)O[C@@H]2C[C@@H]3CN4CCc5c([nH]c6cc(OC)ccc56)[C@H]4C[C@@H]3[C@H](C(=O)OC)[C@H]2OC)cc1OC | 98.8%
20 | Cc1ccccc1C(=O)NN | 121%

Row | SMILES | growth
21 | O=Nc1ccccc1N=O | 91.7%
22 | CN1/C(=C/C=C/c2n(Cc3ccc4ccccc4c3)c(Cl)c(Cl)[n+]2Cc2ccc3ccccc3c2)Oc2ccccc21 | -56.7% (active)
23 | CC1=CC(=O)C=CC1(C)C(Cl)(Cl)Cl (centres undefined) | 98.4%
24 | C=C(C)[C@@H]1CC[C@]2(C)[C@H](CC=C3[C@@H]4CC(C)(C)CC[C@]4(C(=O)NCC#CCN4CCN(C)CC4)CC[C@]32C)[C@@]1(C)CCC#N | 47.9%
25 | Nc1nc(N)c2c(n1)NC(c1cccc(Nc3ccnc4cc(C(F)(F)F)ccc34)c1)CC(c1ccc(Br)cc1)=N2 (centres undefined) | 41.9%
26 | O=C(N/N=C/c1c(Cl)cccc1Cl)c1ccccc1Nc1ccnc(C(F)(F)F)c1 | 53.5%
27 | CN(C)c1ccc2nc3ccc(=O)cc-3sc2c1 | 15% and 29.5%
28 | Fc1ccc(Nc2nc(NCCNc3ccnc4cc(Cl)ccc34)nc(N3CCOCC3)n2)cc1 | 16.7%
29 | Cc1cc2c(cc1[N+](=O)[O-])NC(CNC(C)C)CC2 (centres undefined) | 83.3%
30 | CN(C)C1CCC(NC2=CC(=O)C=CC2=O)CC1 (centres undefined) | 105%
31 | C=C[C@@H]1C[C@@H]2Cc3cc(Cl)ccc3N1O2 | 95.1%
32 | CC1(C)N=C(N)N=C(N)N1c1cccc(CCCCc2ccccc2)c1 | -57.7% (active)
33 | COc1ccc(/C=C/C(=O)Nc2ccc(-c3nc4ccc(F)cc4s3)cc2)cc1 | -12.9% (active)
34 | O=S(=O)(CCN1CCOCC1)Nc1cc(-c2ccc3ncnc(Nc4ccc(F)c(Cl)c4)c3c2)cnc1Cl | -34.4% (active)
35 | CSc1nc2ccccc2cc1/C=C1/C=C(c2ccccc2)NC1=O | 61.6%
36 | O=C(N/N=C/c1cc2ccccc2c2ccccc12)c1cc(O)c(O)c(O)c1 | 64.9%
37 | CCCCn1c(=O)c(/C=C/C(=O)/C=C/c2ccc(O)c(OC)c2)cc2ccc(Cl)cc21 | 15%
38 | O=S=Nc1ccc([N+](=O)[O-])cc1 | 103%
39 | C#CCN=C[C@]12CC[C@@H](C(=C)C)[C@@H]1[C@H]1CC[C@@H]3[C@@]4(C)CCC(=O)C(C)(C)[C@@H]4CC[C@@]3(C)[C@]1(C)CC2 | 40.3%
